According to the supplement of paper PMC11732987, “Enantioselective OTUD7B fragment discovery through chemoproteomics screening and high-throughput optimisation” (Communications Chemistry, 2025):
A number with no mark means an inactive call.

Assays:
Test in all cases: log2 ratio of Biotin-Ahx-Ub-VS probe labelling (fragment/DMSO); higher = less target engagement (more negative = stronger competition), active = hit call of the paper (q ≤ 0.05, log2 ratio ≤ -1)
Details in all cases: compound concentration: 200 uM; treatment time: 3 h
[1] = biological target: T1, ALG13 (UniProt Q9NP73)
T1 sequence (whole entry): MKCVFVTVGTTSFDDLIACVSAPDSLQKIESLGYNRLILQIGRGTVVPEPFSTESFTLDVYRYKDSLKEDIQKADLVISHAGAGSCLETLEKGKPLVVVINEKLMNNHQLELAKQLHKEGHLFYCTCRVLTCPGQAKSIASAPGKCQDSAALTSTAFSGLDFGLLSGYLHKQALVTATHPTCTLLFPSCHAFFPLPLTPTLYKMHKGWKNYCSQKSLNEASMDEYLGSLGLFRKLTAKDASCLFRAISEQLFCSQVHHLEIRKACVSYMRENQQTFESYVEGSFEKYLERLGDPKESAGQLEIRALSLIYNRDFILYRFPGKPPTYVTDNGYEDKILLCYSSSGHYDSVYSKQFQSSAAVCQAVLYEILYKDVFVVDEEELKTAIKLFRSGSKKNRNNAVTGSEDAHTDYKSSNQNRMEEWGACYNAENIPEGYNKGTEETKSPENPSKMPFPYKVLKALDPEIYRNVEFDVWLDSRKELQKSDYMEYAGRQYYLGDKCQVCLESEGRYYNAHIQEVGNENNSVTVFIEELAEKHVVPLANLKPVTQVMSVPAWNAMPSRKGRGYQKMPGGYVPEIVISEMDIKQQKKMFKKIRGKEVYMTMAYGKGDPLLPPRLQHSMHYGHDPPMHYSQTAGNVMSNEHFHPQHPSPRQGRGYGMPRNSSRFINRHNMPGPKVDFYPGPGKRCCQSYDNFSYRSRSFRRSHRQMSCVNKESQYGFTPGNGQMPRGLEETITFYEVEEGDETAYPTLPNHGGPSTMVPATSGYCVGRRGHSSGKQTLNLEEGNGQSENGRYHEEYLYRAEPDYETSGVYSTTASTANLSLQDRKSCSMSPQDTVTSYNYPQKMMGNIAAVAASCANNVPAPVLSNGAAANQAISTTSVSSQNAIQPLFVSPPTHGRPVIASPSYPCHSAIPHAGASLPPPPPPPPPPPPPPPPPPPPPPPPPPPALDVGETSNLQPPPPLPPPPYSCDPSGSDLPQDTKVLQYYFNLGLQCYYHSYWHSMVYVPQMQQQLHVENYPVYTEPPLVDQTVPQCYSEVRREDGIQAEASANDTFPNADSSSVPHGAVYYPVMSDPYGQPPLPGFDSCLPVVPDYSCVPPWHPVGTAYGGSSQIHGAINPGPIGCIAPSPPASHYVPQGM
How it was run: (§1)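 HEK293T lysate, 495 µg per sample in Tris/CHAPS/IGEPAL buffer with protease inhibitors, was treated in triplicate with fragment at 200 µM or vehicle for 3 h and then with Biotin-Ahx-Ub-VS at 0.5 µM final for 1 h. Labelled DUBs were NeutrAvidin-enriched, digested with LysC and trypsin, and run by diaPASEF LC-MS/MS. Spectronaut label-free quantities were global-median-normalised, and values are average log2 fragment/vehicle ratios by unpaired t-test on proteins with ≥2 unique peptides.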

[2] = biological target: ATXN3 (UniProt P54252)
How it was run: as §1

[3] = biological target: T2, BAP1 (UniProt Q92560)
T2 sequence (whole entry): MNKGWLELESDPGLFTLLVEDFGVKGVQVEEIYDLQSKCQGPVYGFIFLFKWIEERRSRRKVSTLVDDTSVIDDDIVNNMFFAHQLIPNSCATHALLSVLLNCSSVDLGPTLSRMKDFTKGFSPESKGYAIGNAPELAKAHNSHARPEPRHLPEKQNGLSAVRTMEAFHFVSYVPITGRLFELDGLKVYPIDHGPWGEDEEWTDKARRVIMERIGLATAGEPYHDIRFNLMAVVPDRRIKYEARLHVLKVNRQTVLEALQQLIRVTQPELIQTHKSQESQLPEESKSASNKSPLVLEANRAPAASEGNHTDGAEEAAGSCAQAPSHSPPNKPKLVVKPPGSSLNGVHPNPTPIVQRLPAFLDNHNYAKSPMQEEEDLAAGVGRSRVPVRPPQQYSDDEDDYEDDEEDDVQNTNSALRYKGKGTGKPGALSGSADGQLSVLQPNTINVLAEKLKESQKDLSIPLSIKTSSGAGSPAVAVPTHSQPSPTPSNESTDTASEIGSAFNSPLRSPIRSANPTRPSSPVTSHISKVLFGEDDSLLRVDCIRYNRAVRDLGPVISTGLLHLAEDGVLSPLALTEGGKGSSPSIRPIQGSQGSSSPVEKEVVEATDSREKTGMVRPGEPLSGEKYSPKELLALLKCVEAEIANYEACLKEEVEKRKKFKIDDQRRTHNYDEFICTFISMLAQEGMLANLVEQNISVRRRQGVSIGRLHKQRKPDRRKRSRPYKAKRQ
How it was run: as §1

[4] = biological target: EIF3F (UniProt O00303)
How it was run: as §1

[5] = biological target: EIF3H (UniProt O15372)
How it was run: as §1

[6] = biological target: T3, FAM105A (UniProt Q9NUU6)
T3 sequence (whole entry): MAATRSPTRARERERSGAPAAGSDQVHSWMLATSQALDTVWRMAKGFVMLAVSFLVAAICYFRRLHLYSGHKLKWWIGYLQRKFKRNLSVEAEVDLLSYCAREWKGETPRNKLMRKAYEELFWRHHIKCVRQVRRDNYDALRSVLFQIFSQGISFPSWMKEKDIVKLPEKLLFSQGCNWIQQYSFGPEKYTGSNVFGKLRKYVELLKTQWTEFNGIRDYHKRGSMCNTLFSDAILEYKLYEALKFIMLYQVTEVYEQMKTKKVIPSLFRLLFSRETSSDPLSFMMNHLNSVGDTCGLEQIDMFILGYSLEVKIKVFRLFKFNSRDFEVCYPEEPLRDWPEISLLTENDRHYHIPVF
How it was run: as §1

[7] = biological target: OTUB1 (UniProt Q96FW1)
How it was run: as §1

[8] = biological target: T4, OTUD4 (UniProt Q01804)
T4 sequence (whole entry): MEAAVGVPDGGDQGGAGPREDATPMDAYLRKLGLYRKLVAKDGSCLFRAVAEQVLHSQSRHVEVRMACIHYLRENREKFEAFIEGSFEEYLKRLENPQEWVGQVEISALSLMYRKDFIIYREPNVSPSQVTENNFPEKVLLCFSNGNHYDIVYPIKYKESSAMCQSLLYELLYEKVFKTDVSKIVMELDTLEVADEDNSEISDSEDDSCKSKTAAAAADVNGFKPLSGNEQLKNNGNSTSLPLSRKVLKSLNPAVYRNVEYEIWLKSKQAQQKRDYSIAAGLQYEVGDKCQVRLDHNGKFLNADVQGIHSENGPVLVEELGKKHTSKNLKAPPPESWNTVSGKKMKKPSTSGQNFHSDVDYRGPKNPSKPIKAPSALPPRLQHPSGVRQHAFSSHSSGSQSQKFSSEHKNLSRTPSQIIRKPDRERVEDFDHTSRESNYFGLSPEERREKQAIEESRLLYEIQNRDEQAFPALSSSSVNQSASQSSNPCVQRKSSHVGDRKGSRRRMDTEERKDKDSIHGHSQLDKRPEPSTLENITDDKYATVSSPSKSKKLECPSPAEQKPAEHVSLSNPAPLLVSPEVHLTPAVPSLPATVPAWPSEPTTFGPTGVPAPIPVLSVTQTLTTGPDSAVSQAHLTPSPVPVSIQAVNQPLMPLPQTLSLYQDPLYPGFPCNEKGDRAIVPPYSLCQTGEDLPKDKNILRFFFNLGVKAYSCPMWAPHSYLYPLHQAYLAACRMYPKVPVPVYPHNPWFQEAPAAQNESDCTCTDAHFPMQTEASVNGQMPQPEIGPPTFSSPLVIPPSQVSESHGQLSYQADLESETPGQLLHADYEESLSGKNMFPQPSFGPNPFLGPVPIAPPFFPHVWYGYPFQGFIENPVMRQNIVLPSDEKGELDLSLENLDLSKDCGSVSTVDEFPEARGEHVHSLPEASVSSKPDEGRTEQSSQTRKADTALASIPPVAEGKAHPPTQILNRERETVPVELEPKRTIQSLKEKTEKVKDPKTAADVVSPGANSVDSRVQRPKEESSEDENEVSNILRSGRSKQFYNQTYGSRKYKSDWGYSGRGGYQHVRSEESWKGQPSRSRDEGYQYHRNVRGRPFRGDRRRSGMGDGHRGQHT
How it was run: as §1

[9] = biological target: T5, OTUD5 (UniProt Q96G74)
T5 sequence (whole entry): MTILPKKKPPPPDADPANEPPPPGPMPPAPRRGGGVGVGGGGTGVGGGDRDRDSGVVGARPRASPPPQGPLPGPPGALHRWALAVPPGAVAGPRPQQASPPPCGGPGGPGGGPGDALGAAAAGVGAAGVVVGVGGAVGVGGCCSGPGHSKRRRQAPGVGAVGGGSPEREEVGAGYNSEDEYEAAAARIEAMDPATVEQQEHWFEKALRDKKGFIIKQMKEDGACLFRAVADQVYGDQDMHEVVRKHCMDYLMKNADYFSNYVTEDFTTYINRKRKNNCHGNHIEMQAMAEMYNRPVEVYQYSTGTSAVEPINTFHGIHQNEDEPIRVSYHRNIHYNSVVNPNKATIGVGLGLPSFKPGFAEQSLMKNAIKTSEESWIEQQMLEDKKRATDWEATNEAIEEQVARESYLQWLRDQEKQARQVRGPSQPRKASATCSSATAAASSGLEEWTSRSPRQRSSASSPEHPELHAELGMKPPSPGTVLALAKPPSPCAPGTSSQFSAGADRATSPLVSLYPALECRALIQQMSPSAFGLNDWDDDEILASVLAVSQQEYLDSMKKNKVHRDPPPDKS
How it was run: as §1

Chain of EIF3H (O15372 whole entry): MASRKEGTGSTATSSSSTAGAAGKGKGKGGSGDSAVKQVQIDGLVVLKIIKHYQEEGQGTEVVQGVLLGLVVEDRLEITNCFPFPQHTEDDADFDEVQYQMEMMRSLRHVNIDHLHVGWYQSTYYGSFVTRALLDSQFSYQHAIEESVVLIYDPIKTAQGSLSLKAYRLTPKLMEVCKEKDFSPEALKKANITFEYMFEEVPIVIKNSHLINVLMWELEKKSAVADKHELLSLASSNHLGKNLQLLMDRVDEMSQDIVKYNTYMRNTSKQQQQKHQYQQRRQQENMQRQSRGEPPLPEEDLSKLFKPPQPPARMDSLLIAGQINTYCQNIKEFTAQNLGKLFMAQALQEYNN
Chain of EIF3F (O00303 whole entry): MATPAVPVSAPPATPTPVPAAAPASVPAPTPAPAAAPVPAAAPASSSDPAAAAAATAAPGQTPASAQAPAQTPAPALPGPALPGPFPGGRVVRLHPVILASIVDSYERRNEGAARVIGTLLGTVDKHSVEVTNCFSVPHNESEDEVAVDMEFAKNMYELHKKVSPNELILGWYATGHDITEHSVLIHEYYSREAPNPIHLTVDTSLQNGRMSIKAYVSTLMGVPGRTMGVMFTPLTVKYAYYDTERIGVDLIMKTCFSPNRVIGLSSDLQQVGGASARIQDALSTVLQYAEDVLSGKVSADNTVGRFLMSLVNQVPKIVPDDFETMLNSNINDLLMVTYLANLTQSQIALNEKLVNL
Chain of ATXN3 (P54252 whole entry): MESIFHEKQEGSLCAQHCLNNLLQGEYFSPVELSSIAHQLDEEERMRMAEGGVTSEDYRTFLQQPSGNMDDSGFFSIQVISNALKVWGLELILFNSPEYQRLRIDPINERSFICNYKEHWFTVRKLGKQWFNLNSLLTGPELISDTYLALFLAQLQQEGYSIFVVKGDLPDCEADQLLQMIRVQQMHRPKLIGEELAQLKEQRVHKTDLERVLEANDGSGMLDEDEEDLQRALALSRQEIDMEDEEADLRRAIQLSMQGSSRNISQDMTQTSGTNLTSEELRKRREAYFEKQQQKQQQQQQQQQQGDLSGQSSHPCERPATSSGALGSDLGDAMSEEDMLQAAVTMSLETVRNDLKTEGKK
Chain of OTUB1 (Q96FW1 whole entry): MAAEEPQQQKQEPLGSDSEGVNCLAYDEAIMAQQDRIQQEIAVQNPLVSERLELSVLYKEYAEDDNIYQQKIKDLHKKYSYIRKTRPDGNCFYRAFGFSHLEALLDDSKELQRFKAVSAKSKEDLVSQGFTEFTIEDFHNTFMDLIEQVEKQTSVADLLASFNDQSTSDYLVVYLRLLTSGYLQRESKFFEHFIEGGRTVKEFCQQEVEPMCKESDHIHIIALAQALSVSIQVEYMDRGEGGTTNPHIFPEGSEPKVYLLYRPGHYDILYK

Compound: Cc1nc(-c2cccc(NC(=O)CCl)c2)cs1
- log2 ratio of Biotin-Ahx-Ub-VS probe labelling [1]: 0.3
- log2 ratio of Biotin-Ahx-Ub-VS probe labelling [2]: -0.742
- log2 ratio of Biotin-Ahx-Ub-VS probe labelling [3]: -3.5 (active)
- log2 ratio of Biotin-Ahx-Ub-VS probe labelling [4]: -0.303
- log2 ratio of Biotin-Ahx-Ub-VS probe labelling [5]: 0.167
- log2 ratio of Biotin-Ahx-Ub-VS probe labelling [6]: 0.000667
- log2 ratio of Biotin-Ahx-Ub-VS probe labelling [7]: -0.0946
- log2 ratio of Biotin-Ahx-Ub-VS probe labelling [8]: -0.305
- log2 ratio of Biotin-Ahx-Ub-VS probe labelling [9]: -0.539
